Pf growth 48h – inhibits P. falciparum growth in the first generation, 48 h; actives 5.9% (n = 310,000); AID 504832; Potency, µM (top dose mostly 28.7 µM), most hits filed as inhibitors; P. falciparum luciferase growth in erythrocytes, 48 h
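Parasite viability was followed by luminescence of a genomically integrated firefly luciferase. Cultures held 0.1% parasitemia at 2% hematocrit (final), incubated under 5% CO2 at 37 C.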
Pf growth 96h – inhibits malaria parasite growth, 96 h; P. falciparum luciferase reporter growth, 96 h; Potency, µM (doses to about 28.7 µM), hits mostly inhibitors; actives 6.9% (n = 320,000); AID 504834
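Compounds incubated with erythrocytes infected by luciferase-expressing P. falciparum (2% hematocrit, 0.05% parasitemia final) for 96 hours, 37 C in 5% CO2. Growth inhibition scored as decreased luciferase luminescence.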
AMA1 RON2 block – AMA1-RON2 (P. falciparum) interaction inhibition; AlphaScreen AMA1-biotinylated RON2 peptide binding; Potency, µM (highest dose often 58.2 µM), hits mostly inhibitors; actives 0.2% (n = 360,000); AID 720542; also: nearly all actives have a fitted effect of over 45% in size
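AMA1 (3D7) with his tag at 25 nM final met compounds first, then biotinylated RON2 peptide at 25 nM; detection used donor plus acceptor beads, 10 µg/mL apiece, read by AlphaScreen after 30 min at room temperature.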
Shiga inhibitor – inhibitors of Shiga toxin in Vero cells; Vero cells, Shiga toxin protein synthesis inhibition reporter; inhibition, % at 38.7 µM; actives 9.2% (n = 290,000); AID 2315; in the data active = inhibition mostly above about 28%, no sharp cut-off; inactive = mostly below about 43%
CHX counter – counter-screen for Shiga toxin inhibitors: cycloheximide protein synthesis inhibition. cell reporter, cycloheximide protein synthesis inhibition counterscreen. max response, %. actives 12% (n = 300,000). AID 2314; in the data active = max response mostly above about 13%, no sharp cut-off; inactive = mostly below about 14%; also: read at 38.3 µM for the half of the compounds with a filed dose
SARS PLP yeast – SARS-CoV PLP inhibition in yeast | S. cerevisiae expressing SARS-CoV PLpro, growth rescue | Potency, µM (series often up to 32.9 µM), hits mostly activators | actives 0.19% (n = 330,000); calls by dose curve; also: nearly all actives have a fitted effect of over 55% in size
Large screens that a line does not name were inactive. Shown are actives, neighbours in structure and some others; about 19% of the full set was active somewhere. Unless noted, calls follow the shape of the dose curve; as a rule, active = well fitted curve in the direction sought with a large enough effect; inconclusive = small, poorly fitted or top-dose-only effect, or another doubt; inactive = no such curve, though single readings can be large; an effect the other way counts as inactive or inconclusive.

OCC[C@@H]1C[C@H](O)[C@@H](O)[C@]2(OCCc3ccccc32)O1	none
Cc1c(C(=O)NCC2COc3ccccc3O2)oc2ccc(S(=O)(=O)N(C)C3CCCCC3)cc12 (stereo not drawn)	Pf growth 48h 9.28µM (no result: Pf growth 96h)
Cc1ccc2c(C(=O)N3CCN(c4ccccc4)CC3)cc(-c3cccnc3)nc2c1C	Pf growth 48h 2.3µM
O=C(N/N=C/c1ccco1)c1cccc(N2Cc3ccccc3C2)c1	none
Cc1ccc(NCc2ccccc2O)cc1C	Shiga inhibitor 101.7, CHX counter 33.0
Cc1noc(C)c1N=Nc1ccc(Br)cc1C(=O)O	none
Cc1ccc(S(=O)(=O)Cn2nnnc2C(CC(C)C)N2CCN(C(=O)c3ccco3)CC2)cc1 (stereo not drawn)	Pf growth 48h 11.7µM, Pf growth 96h 1.65µM
Cc1cc2n(n1)SC(Nc1cccc3ccccc13)N2 (stereo not drawn)	Shiga inhibitor 51.8, CHX counter 27.4
CCC1CCCCN1C(=O)CSc1nnc(-c2ccc(Cl)s2)o1 (stereo not drawn)	Shiga inhibitor 82, CHX counter 38
COc1ccc(C2C(C#N)=C(N)Oc3c2ccc2cccnc32)cc1OC (stereo not drawn)	Pf growth 48h inconclusive, Pf growth 96h inconclusive
CC(C)(C)c1ccc(S(=O)(=O)N2CCN(CC(=O)N3CC(=O)Nc4ccccc43)CC2)cc1	Pf growth 48h 11.7µM, Pf growth 96h inconclusive (no result: Shiga inhibitor, CHX counter)
Cc1cc(NC(=O)c2ccc(C)s2)n(-c2ccccc2)n1	none (no result: Pf growth 48h)
Cc1ccc(/C(N)=N/OC(=O)/C=C/c2ccccc2)cc1	CHX counter 23
Clc1cccc(/C=N/Nc2nc(Cl)nc3ccccc23)c1	Pf growth 48h inconclusive, Shiga inhibitor 122, CHX counter 48
O=S(=O)(Nc1ccc(-c2nc3cccnc3s2)cc1)c1ccc(Cl)s1	Shiga inhibitor 16.2, CHX counter 32.9
CCOc1cc(/C=N\NC(=O)c2c(C)nc3ccccn23)ccc1O	CHX counter 13 (no result: Shiga inhibitor)
CC(NC(=O)c1ccc(C(C)(C)C)cc1)C(c1cccs1)N1CCOCC1 (stereo not drawn)	Pf growth 48h 13.1µM, Pf growth 96h 11.7µM
CC(=O)Nc1nnc(SCC(=O)c2ccc(F)cc2)s1	none
CC(C)CN(C(=O)CC(C)c1ccccc1)c1c(N)n(Cc2ccccc2)c(=O)[nH]c1=O (stereo not drawn)	Pf growth 48h inconclusive, Pf growth 96h inconclusive (no result: Shiga inhibitor, CHX counter)
N#Cc1nc(Cc2cccc3ccccc23)oc1N1CCOCC1	Pf growth 48h inconclusive, Pf growth 96h 2.1µM
CCOC(=O)N(C)C[C@H]1OCc2cnnn2CCCC(=O)N([C@@H](C)CO)C[C@H]1C	none (no result: Pf growth 48h, Pf growth 96h, Shiga inhibitor, CHX counter, SARS PLP yeast)
CCCc1nn2c(=O)cc(CSCC(=O)Nc3ccccc3)nc2s1	Pf growth 96h inconclusive
NS(=O)(=O)c1ccc(NC(=O)COC(=O)CCc2ccc(S(=O)(=O)N3CCOCC3)cc2)cc1	none
O=C1CC(NN2CCCCC2)C(=O)N1c1ccccc1 (stereo not drawn)	CHX counter 13
Clc1ccc(CSc2ccc(-c3ccccn3)nn2)cc1	Pf growth 48h inconclusive, Pf growth 96h inconclusive
O=C(O)CCCCCNC(=O)CCn1cnc2ccccc2c1=O	none
CC(C)CC(c1nnnn1C1CCCCC1)N1CCN(C(=O)c2ccco2)CC1 (stereo not drawn)	Pf growth 48h inconclusive, Pf growth 96h inconclusive
S=C1NC(c2ccccc2)=NCN1c1ccccc1	CHX counter 30 (no result: Pf growth 48h)
CNc1nc(NC)c2cn[nH]c2n1	none (no result: Pf growth 48h, Pf growth 96h, Shiga inhibitor, CHX counter, SARS PLP yeast)
CC(=O)c1ccc(NC(=O)NC2CCCCCCC2)cc1	Pf growth 96h inconclusive, Shiga inhibitor 95, CHX counter 39
COc1ccc2cc(OC)c(C(=O)N3CCOCC3)cc2c1	none
O=C(Nc1cccc(Cl)c1)Nc1cnccn1	Pf growth 48h inconclusive
Cc1ccc(C)c(/C=N/n2cc(-c3ccccc3)[nH]c2=S)c1	Pf growth 48h inconclusive, Pf growth 96h inconclusive
CC(=O)c1ccc(NC(=O)C2CCCC2)cc1	CHX counter 9.4
CCc1nnc(NC(=O)CSc2nc3c(cc2C#N)CCCC3)s1	Shiga inhibitor 57.9, CHX counter 35.2
Cc1ccc(NC(=S)N(CCN2CCCCC2)Cc2ccco2)cc1Cl	Pf growth 96h inconclusive
Cc1ccc(CNC(=O)CCc2cn(C)c3ccccc23)cc1	Pf growth 96h 13µM
COc1ccc(F)cc1-c1cc(C(=O)Nc2cccnc2)[nH]n1	none (no result: Pf growth 48h, Pf growth 96h, Shiga inhibitor, CHX counter, SARS PLP yeast)
COc1ccccc1C(=O)Nc1ccc2oc(-c3ccc(F)cc3)nc2c1	Pf growth 96h 10µM
O=C(NCC(c1ccco1)N1CCCC1)c1cc(S(=O)(=O)N2CCOCC2)ccc1Cl (stereo not drawn)	Pf growth 48h inconclusive, Pf growth 96h inconclusive (no result: Shiga inhibitor, CHX counter)
O=C(C1CC(=O)N(c2ccc(F)cc2)C1)N1CCC(c2nc3ccccc3[nH]2)CC1 (stereo not drawn)	Pf growth 48h inconclusive, Pf growth 96h 8.3µM (no result: Shiga inhibitor, CHX counter)
COCCCn1c(=O)c2ccccc2n2c(=S)[nH]nc12	none
CC1=NN(C(N)=S)C(=O)C1N=Nc1cccc(Cl)c1C (stereo not drawn)	Pf growth 48h inconclusive, Pf growth 96h inconclusive, Shiga inhibitor 36.7, CHX counter 25.6
Cc1ccn2c(NC3CCCC3)c(-c3cccs3)nc2c1	Shiga inhibitor 28, CHX counter 23
COc1ccc(NC(=O)C2(C)CCN2Cc2ccc3ccccc3c2)cc1OC (stereo not drawn)	none (no result: Pf growth 48h, Pf growth 96h, Shiga inhibitor, CHX counter, SARS PLP yeast)
O=C(/C=C/c1ccc(S(=O)(=O)N2CCOCC2)cc1)N1CCN(c2ccc(F)cc2)CC1	Pf growth 48h 7.4µM, Pf growth 96h inconclusive
C=CCOc1ccc(CNn2c(C)n[nH]c2=S)cc1OC	Shiga inhibitor 55, CHX counter 28
C=CCSC1=C(C#N)C(c2ccc(OCC)cc2)CC(=O)N1 (stereo not drawn)	Pf growth 96h 7.38µM (no result: Pf growth 48h)
COCCCN(CC(=O)Nc1ccc(N2CCOCC2)cc1)S(=O)(=O)c1ccccc1	Pf growth 96h inconclusive
O=C(NCc1ccccc1CN1CCCC1)c1ccc(Cl)c(S(=O)(=O)N2CCCC2)c1	Pf growth 48h 13µM, Pf growth 96h 12µM (no result: Shiga inhibitor, CHX counter)
C[C@@]12C(=O)Nc3ccc(Br)cc3C(=O)N1[C@H]1c3cc(Cl)ccc3OC[C@@H]1[C@@H]2c1ccccc1	Pf growth 48h 3.7µM, Pf growth 96h 3.3µM (no result: Shiga inhibitor, CHX counter)
CCOC(=O)N1CCN(CC(=O)Nc2nc3ccc(OC)cc3s2)CC1	Pf growth 96h inconclusive, Shiga inhibitor 44.7, CHX counter 24.8
Cc1cc(C(=O)N/N=C/c2ccncc2)c(C)o1	none
COc1ccc(NC(=O)Nc2ccc3c(c2)OCO3)c(C)c1	Shiga inhibitor 82.4, CHX counter 65.9

Screening data as filed in PubChem BioAssay.
